Measured values from PubChem BioAssay AID1777 (Sanford-Burnham Center for Chemical Genomics, 2009).
In all, about 280,000 compounds went through this assay and about 50 (0.02%) were called active. No stated cut-off is given here; in the data, active means activation above about 50% (passing the limit was not always enough); inactive means the rest. The sample as a whole holds a higher share of actives than the screen did. Results with a measured potency or affinity are listed apart.

Molecular target: Kappa-type opioid receptor (Homo sapiens) (UniProt P41145)
Assay: kappa opioid receptor activators – cell-based, luminescence, uHTS, primary screen (AID 1777)
Details: KOR beta-arrestin recruitment, at 10 µM, active compounds read high

Kappa-type opioid receptor (Homo sapiens), sequence (P41145 whole entry, looked up): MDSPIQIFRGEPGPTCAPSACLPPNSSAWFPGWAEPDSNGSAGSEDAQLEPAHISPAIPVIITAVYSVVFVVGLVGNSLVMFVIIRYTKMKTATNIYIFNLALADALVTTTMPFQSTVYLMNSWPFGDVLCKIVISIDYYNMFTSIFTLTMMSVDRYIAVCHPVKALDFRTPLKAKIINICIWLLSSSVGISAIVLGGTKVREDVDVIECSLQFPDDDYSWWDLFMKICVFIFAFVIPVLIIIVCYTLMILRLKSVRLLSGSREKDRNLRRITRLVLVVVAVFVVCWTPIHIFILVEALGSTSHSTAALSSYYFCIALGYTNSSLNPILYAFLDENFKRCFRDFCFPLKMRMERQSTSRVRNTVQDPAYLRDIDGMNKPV

SMILES	activation
COc1ccc(C(CNC(=O)Cc2ccc(Cl)c(Cl)c2)N(C)C)cc1 (stereo not given)	-2.4% (inactive)
COc1ccc2nc(/N=C/c3c(O)n(-c4cccc(Cl)c4)c(=O)[nH]c3=O)sc2c1	2.9% (inactive)
CCN1C(=O)N(CC)C(=O)C2(Cc3ccccc3N3CCN(c4ccccc4)CC32)C1=O (stereo not given)	2.7% (inactive)
COC(=O)N1CCN(C(=O)Cc2ccc(Cl)c(Cl)c2)C(CN2CCCC2)C1 (stereo not given)	91.3% (active)
COc1ccc(C(CNC(=O)Cc2ccc(Cl)c(Cl)c2)N2CCCCC2)cc1 (stereo not given)	-2.4% (inactive)
